Experimental data taken from PubChem BioAssay (NCI).
The panel holds about 83,000 compounds, 20% with a hit somewhere; the sample as a whole holds those more often.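 A percent growth of 40 corresponds to 60% growth inhibition; 0 means no net growth; -100 means all cells died. Active threshold: below 10.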 Activity calls are given as the source filed them.

Columns and labels:
Test in all cases: NCI-60 one-dose screen, 48 h (100 = growth as untreated, 0 = no growth, -100 = all killed)
Details in all cases: 10 µM unless noted
[1] = system: NCI-H23 lung
[2] = system: NCI-H322M lung
[3] = system: HOP-62 NSCLC
[4] = system: NCI-H460 lung
[5] = system: HOP-92 NSCLC
[6] = system: NCI-H522 lung
[7] = system: A549/ATCC NSCLC
[8] = system: 786-0 renal
[9] = system: COLO 205 colon
[10] = system: DU-145 prostate
[11] = system: K-562 leukemia
[12] = system: MALME-3M melanoma
[13] = system: MDA-MB-231 breast
[14] = system: RXF 393 renal
[15] = system: SF-268 CNS
[16] = system: SF-295 CNS
[17] = system: SF-539 CNS
[18] = system: UACC-257 melanoma
[19] = system: M14 melanoma

Measured: growth

CNC(=O)c1cc(Oc2ccc3nc(NC(=O)Nc4ccc(Cl)c(Cl)c4)sc3c2)ccn1
active: [12] -5.7% | [16] -0.659% | [19] 1.23%
inactive: [1] 28.9% | [2] 63.7% | [3] 14.7% | [4] 30.8% | [5] 64.4% | [6] 48.4% | [7] 10.9% | [8] 40.5% | [9] 80.8% | [10] 35.3% | [11] 62.5% | [13] 39.5% | [14] 88.6% | [15] 11.9% | [17] 22.5% | [18] 74.7%

CN1C(=O)N(C)C2C1NC(=S)N2/N=C/C=C/c1ccccc1[N+](=O)[O-] (centres undefined)
inactive: [1] 38.2% | [2] 49.3% | [3] 26.2% | [4] 12.6% | [5] 33.9% | [7] 31.3% | [8] 26.6% | [9] 14.3% | [10] 18.7% | [11] 14.7% | [12] 54.4% | [13] 56.1% | [14] 13.1% | [15] 41.3% | [18] 44.1%
active: [6] 9.84% | [16] 9.8% | [17] 2.83% | [19] 6.06%

COc1ccc2nc3ccccc3c(NCc3ccc(F)cc3)c2c1
active: [4] 5.47% | [5] -11.3% | [8] 6.83% | [9] -54.4% | [11] 1.95% | [12] -5.2% | [14] -18.9% | [17] 3.85% | [18] -11.1%
inactive: [1] 14% | [3] 28.2% | [6] 18.2% | [7] 19.7% | [10] 16.5% | [13] 16.7% | [15] 34.6% | [16] 14.4% | [19] 15.3%

OC(c1ccccc1)(c1ccccc1)c1ccccc1-c1ccccc1
inactive: [1] 83.9% | [2] 101% | [3] 90.4% | [4] 93.1% | [5] 67.1% | [6] 75.9% | [7] 81.8% | [8] 95.9% | [9] 81% | [10] 96.2% | [11] 96.5% | [12] 120% | [13] 84.4% | [14] 103% | [15] 90.6% | [16] 109% | [17] 112% | [18] 101% | [19] 99.4%

CCC(CC)(N(CC(=O)O)CC(=O)O)C(CC)(CC)N(CC(=O)O)CC(=O)O
inactive: [1] 106% | [2] 122% | [3] 103% | [4] 108% | [5] 95.6% | [6] 100% | [7] 91.3% | [8] 109% | [9] 113% | [10] 119% | [11] 101% | [12] 133% | [13] 110% | [14] 120% | [15] 114% | [16] 108% | [17] 109% | [18] 100% | [19] 106%

C=C1C(=O)O[C@H]2[C@H]1CC/C(CNC(=O)c1cc3ccccc3[nH]1)=C\CC[C@@]1(C)O[C@@H]21
inactive: [2] 63.8% | [16] 42.3%
active: [1] -42.3% | [3] 9.39% | [4] -19.7% | [5] -51.1% | [6] -75.4% | [7] 9.2% | [8] -67.3% | [9] -83.3% | [10] -87.7% | [11] -20.6% | [12] -28.9% | [13] -46.6% | [14] -76% | [15] -27.3% | [17] -77.1% | [18] -49.2% | [19] -57.1%

CC(CN)[C@@H]1CC[C@]2(CO)CC[C@]3(C)[C@H](CC[C@@H]4[C@@]5(C)CCC(N)C(C)(C)[C@@H]5CC[C@]43C)[C@@H]12 (some centres undefined)
active: [1] -29.1% | [3] -48.1% | [4] -80% | [6] -50.4% | [7] -89.3% | [8] -63.1% | [10] -87.9% | [11] -55.8% | [13] -68.5% | [15] -60.9%
inactive: [2] 48.8% | [5] 70.9% | [9] 32.8% | [12] 74.2% | [14] 53.1% | [16] 56.9% | [17] 42.2% | [18] 78.1% | [19] 11.8%

CCn1cc(CNc2ccc(C(=O)Nc3cc4cc(OC)c(OC)cc4c(C)n3)cc2)c(C)n1
active: [1] 9.61% | [6] -10.1%
inactive: [2] 85.1% | [3] 12.8% | [4] 58.1% | [5] 78.6% | [7] 29.5% | [8] 70.9% | [9] 28.9% | [10] 56.3% | [11] 15.6% | [12] 25.2% | [13] 74.7% | [14] 90.9% | [15] 48.6% | [16] 30.4% | [17] 75.5% | [18] 48.1% | [19] 22.1%

CCC(C)Nc1ccc(NC(C)CC)cc1 (centres undefined)
active: [9] 9.48%
inactive: [1] 74.5% | [2] 86.4% | [3] 84.8% | [4] 101% | [5] 90.5% | [6] 54.9% | [7] 94.7% | [8] 74% | [10] 109% | [11] 54.2% | [12] 73.4% | [13] 82% | [14] 81.8% | [15] 96.6% | [16] 111% | [17] 90.7% | [18] 21.1% | [19] 98.9%

CCNCc1ccc(O)c2ncccc12
active: [5] -8.24% | [6] 8.59% | [18] 9.76%
inactive: [1] 24.1% | [2] 38% | [3] 27.8% | [4] 20% | [7] 17.6% | [8] 39.6% | [9] 80.7% | [10] 37% | [11] 13.9% | [12] 60.6% | [13] 46.9% | [14] 60.3% | [15] 35.2% | [16] 39.9% | [17] 25.1% | [19] 33.8%
